According to ChEMBL document CHEMBL4888484, “Replenishing the malaria drug discovery pipeline: Screening and hit evaluation of the MMV Hit Generation Library 1 (HGL1) against asexual blood stage Plasmodium falciparum ,using a nano luciferase reporter read-out” (2022):
About 410 (8.5%) of roughly 4,800 compounds showed an effect of 50% or more. The sample as a whole holds a higher share of strong results than the screen did.

These compounds were tested on Plasmodium falciparum (assay: Confirmatory screen in NF54 pLDH assay, in single point, at 2uM, 72h). Settings: timepoint 72 hour.
Assay type: functional, Erythrocyte

| Compound | % Inhibition |
| --- | --- |
| CCn1c(-c2cc(NC(=O)c3ccc4c(c3)OCO4)[nH]n2)cc2ccc(OC)cc21 | 4% |
| O=C(Nc1ccc(N2CCn3c(nc4ccccc43)C2)cc1)c1ccc(F)cc1 | 14% |
| c1ccc(-c2cn[nH]c2N2CCNCC2)cc1 | -16% |
| O=C1CN(S(=O)(=O)c2ccc(C(F)(F)F)cc2)C2(CCCCC2)CN1CC1CC1 | -14% |
| CCC1CC(CC(=O)NS(=O)(=O)c2ccnn2C)CCO1 (stereo not given) | 0% |
| CCN1C(=O)c2ccccc2N2C(=O)CC[C@@]12C(=O)Nc1cccc(OC)c1 | 96% |
| Cc1cccc(Oc2cc(N)cc(Oc3cccc(C)c3)c2)c1 | 8% |
| Cc1cc(-c2cc(O)cc(CC[C@H]3CCCCN3)c2)ccn1 | 91% |
| CO[C@@H](CNC(=O)c1nc2n(n1)-c1ccccc1S(=O)(=O)N2)c1ccccc1 | 0% |
| O=C(OCc1cncs1)c1ccccc1 | 10% |
| Cc1nnc2sc(-c3cnn(-c4ccccn4)c3C(F)(F)F)nn12 | -4% |
| Cc1ccc2nc(C3CC3)cc(C(=O)N3C[C@@H](O)C[C@H]3CO)c2c1 | -1% |
| COc1ccc(-c2cc(-c3ccccc3)nc(N3CCC(C)CC3)n2)cc1 | 43% |
| Cc1cn(Cc2ncc(C(F)(F)F)cc2Cl)c(=O)[nH]c1=O | -18% |
| COc1nc(N2[C@@H]3CC[C@H]2C[C@@H](OC)C3)ncc1F | 52% |
| Cc1noc(C)c1CN1CCCN(C(=O)c2n[nH]c3ccccc23)CC1 | 7% |
| O=C(O)Cc1cccc(NC(=O)C2C3Cc4ccccc4C32)c1 (stereo not given) | 2% |
| O=C(c1ccccc1Cl)N1CCC[C@H](n2cnc3ccccc3c2=O)C1 | -12% |
| Cc1nn(C)cc1-c1n[nH]cc1Br | 7% |
| CC(C)(C)CC(=O)Nc1ccc2c(c1)C(N1CCCCC1)=Nc1ccccc1O2 | -4% |
| CC(C)Nc1nc2nonc2n2cnnc12 | 90% |
| Cc1cc(N)n(-c2nc(-c3ccccc3)cc(=O)[nH]2)n1 | -1% |

| Compound | % Inhibition |
| --- | --- |
| O=S(=O)(N[C@H]1CCc2nnc(-c3ccc(F)cc3)n2C1)c1cccnc1 | 13% |
| O=C(NCc1ccncc1)c1ccco1 | -2% |
| Cc1ccc(Cn2c(=O)c(C(=O)NCc3ccc4c(c3)OCO4)nn(-c3ccc(C(C)C)cc3)c2=O)cc1 | 52% |
| O=C(Nc1[nH]c(=O)ncc1F)c1cc(F)c(F)cc1Br | 86% |
| Cc1ccc(C(=O)N2CCCC23CCC3)nn1 | -9% |
| Cc1ccc(CN2C(=O)NC3(CCCCC3C)C2=O)c(OCC2CCOC2)c1 (stereo not given) | 6% |
| C[C@@H]1C[C@@H](Nc2ccccc2)c2ccccc2N1C(=O)COc1ccc(Br)cc1 | 10% |
| CN1CCC(n2ncc3[nH]c(-c4ccc(C(F)(F)F)cc4)nc32)CC1 | 99% |
| CC1CN(C(=O)C(C(C)C)N2CC(C)OC(C)C2)CCO1 (stereo not given) | -12% |
| O=S1(=O)N=C(n2ccnc2)c2ccccc21 | -17% |
| CCOC(=O)[C@@H](NC(=O)Nc1ccccc1C(F)(F)F)C(F)(F)F | 11% |
| COc1ccc(-c2cc(C(=O)Nc3ncc[nH]3)n[nH]2)cc1OC | 22% |
| Cc1ccc(-c2nn(Cn3nc(C)c(Cl)c3C)c(-c3ccc(C)cc3)c2Br)cc1 | -12% |
| CC[C@H]1CN2C=NC(N3CCN(C(=O)Cc4ccccc4)CC3)=CC2=N1 | 25% |
| CC1(C)c2ccccc2CCN1C(=O)CCc1ncc(-c2ccccc2)o1 | 8% |
| O=C([C@@H]1CCCN1c1ncc(C(F)(F)F)cc1Cl)N1Cc2ccccc2C1 | -18% |
| CN1CCCN(c2ccnc3ccsc23)CC1 | 39% |
| CC(C)(C)c1cc2c(NCC3=CCOCC3)nccn2n1 | 9% |
| CC1(C)Cc2nc3ccccc3c(NCc3ccccc3)c2[C@@H](O)C1 | 54% |
| CCOc1ncc(Br)cc1C(=O)O | -19% |
| Cc1ccc(CCC(=O)N2CC[C@H](C)S(=O)(=O)CC2)s1 | 9% |
| Cc1ccc(S(=O)(=O)c2c(NS(=O)(=O)c3ccc(F)cc3)n(CCc3ccccc3)c3nc4ccccc4nc23)cc1 | 103% |

| Compound | % Inhibition |
| --- | --- |
| FC(F)(F)c1nnc(NCc2cncs2)s1 | -7% |
| O[C@@H](Cc1ccc2ccccc2n1)c1ccccc1 | -3% |
| COc1ccccc1Cn1cnc2c1c(=O)n(C1CCCCC1)c(=O)n2-c1ccccc1Cl | 90% |
| O=C(C[C@H](NCCO)C(=O)O)c1ccc2c(c1)CCCC2 | 2% |
| CN(CCN)c1ccc(Br)cc1C#N | 9% |
| N#Cc1c(-c2ccccc2)cc(-c2ccccc2)nc1S(=O)(=O)Cc1ccccc1 | 43% |
| NC(=NCCOc1ccc(Br)cc1)N1CCOCC1 | 8% |
| CNc1nccc(OCc2ccccc2)n1 | 9% |
| O=C(Nc1ccccc1Cl)Nc1cccc2c(-c3ccccc3)c(C(=O)N3CCOCC3)[nH]c12 | 12% |
| Cc1nn(-c2nc3ccccc3[nH]2)c(O)c1Cc1ccccc1 | 17% |
| Cn1ccc(C2=Nc3ccccc3NC(=O)C2)n1 | -4% |
| COc1ccc(-c2noc(Cn3c(=O)c4ccccc4n(CC(=O)NCCc4ccc(OC)c(OC)c4)c3=O)n2)cc1 | 6% |
| Cc1[nH]c2ccnn2c(=O)c1CC(=O)N1CC[C@H](C)c2cccc(O)c21 | 2% |
| CC1(C)OCc2cc(CNc3ccc4oc(=O)[nH]c4c3)ccc2O1 | 100% |
| N#Cc1cc(S(=O)(=O)NCCN(C2CC2)S(=O)(=O)c2ccc(Cl)c(C#N)c2)ccc1Cl | 86% |
| N#Cc1c(NC(=O)CN2CCC[C@@H]2CO)sc2c1CCCCC2 | 0% |
| O=S(=O)(c1ccc2nncn2c1)N(Cc1cccc(Cl)c1)c1ccccc1 | 9% |
| O=C(Nc1c(S(=O)(=O)c2ccccc2)c2nc3ccccc3nc2n1CCc1ccccc1)c1ccc(Cl)cc1 | 96% |
| Cc1ccc(-c2noc(CCC(=O)NC[C@H]3CCCO3)n2)c(=O)n1C(C)C | 0% |
| c1ccc(-c2noc(-c3ccc(NC4CCCCC4)nn3)n2)cc1 | 60% |
| CC(C)C1(C)CC(=O)N(C(C(=O)O)c2ccccc2)C1=O (stereo not given) | -6% |
